Our source for the inhibition values is ChEMBL document CHEMBL1961873, “Compounds: GSK PKIS; Assays: Nanosyn kinase panel” (2012).

Assay [1] has as its target T1, Ephrin type-B receptor 2 (Homo sapiens) (UniProt P29323).
T1 sequence (whole entry): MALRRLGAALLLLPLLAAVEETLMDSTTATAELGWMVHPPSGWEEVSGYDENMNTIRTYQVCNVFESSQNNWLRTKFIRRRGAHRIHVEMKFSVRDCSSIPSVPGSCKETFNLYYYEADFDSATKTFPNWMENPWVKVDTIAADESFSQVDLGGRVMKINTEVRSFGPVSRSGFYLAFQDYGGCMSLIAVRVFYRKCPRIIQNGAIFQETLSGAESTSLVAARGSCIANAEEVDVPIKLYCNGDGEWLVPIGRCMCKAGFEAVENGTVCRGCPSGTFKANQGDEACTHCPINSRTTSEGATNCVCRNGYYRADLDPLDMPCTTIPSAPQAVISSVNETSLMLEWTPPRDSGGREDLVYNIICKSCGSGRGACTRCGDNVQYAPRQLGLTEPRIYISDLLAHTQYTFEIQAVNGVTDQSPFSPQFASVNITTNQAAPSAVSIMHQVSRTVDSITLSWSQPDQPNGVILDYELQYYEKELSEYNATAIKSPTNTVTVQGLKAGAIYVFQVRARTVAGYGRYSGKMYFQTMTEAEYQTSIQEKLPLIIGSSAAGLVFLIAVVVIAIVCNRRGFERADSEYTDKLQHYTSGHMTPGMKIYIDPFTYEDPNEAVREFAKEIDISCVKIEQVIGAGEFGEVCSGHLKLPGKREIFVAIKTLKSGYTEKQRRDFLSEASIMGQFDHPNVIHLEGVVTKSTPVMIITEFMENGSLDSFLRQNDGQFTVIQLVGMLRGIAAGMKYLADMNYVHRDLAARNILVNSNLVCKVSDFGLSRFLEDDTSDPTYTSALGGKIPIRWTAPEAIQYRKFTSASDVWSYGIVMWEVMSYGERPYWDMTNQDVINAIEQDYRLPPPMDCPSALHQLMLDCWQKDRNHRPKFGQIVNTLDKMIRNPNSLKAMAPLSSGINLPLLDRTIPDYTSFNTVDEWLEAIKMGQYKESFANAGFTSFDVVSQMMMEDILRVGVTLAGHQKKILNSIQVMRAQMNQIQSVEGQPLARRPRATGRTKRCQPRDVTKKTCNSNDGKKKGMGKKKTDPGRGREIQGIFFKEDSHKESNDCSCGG
As to conditions: at 1 µM.

Assay [2] has as its target T2, Ephrin type-B receptor 3 (Homo sapiens) (UniProt P54753).
T2 sequence (whole entry): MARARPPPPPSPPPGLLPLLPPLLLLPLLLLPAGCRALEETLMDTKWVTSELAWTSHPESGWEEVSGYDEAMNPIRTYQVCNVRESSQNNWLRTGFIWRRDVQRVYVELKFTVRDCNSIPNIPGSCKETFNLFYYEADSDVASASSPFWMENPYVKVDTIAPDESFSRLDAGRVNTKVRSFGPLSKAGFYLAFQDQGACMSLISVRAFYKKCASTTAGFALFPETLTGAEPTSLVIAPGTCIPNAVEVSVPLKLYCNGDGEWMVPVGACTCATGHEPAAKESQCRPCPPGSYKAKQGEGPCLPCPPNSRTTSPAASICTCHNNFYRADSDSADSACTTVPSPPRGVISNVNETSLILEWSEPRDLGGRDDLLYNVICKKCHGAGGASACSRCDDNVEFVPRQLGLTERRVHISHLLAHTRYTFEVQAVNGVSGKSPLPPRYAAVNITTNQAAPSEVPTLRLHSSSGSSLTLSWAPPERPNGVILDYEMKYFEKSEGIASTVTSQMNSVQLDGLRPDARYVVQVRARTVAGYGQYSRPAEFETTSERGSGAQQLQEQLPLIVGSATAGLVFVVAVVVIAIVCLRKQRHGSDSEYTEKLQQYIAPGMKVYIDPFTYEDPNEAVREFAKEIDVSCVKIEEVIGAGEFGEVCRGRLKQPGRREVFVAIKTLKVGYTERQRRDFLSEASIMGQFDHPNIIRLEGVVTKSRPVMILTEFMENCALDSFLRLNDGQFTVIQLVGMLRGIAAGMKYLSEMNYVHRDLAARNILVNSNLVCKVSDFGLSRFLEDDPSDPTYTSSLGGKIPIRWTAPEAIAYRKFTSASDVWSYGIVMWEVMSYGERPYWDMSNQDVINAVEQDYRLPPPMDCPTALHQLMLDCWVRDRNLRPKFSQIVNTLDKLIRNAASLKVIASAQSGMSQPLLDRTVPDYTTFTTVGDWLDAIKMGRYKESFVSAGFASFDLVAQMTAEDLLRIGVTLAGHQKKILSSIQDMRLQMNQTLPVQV
The settings on record: at 0.1 µM.

Assay [3] has as its target T2, Ephrin type-B receptor 3 (Homo sapiens). As to conditions: at 1 µM.
Assay [4] concerns the target T3, Ephrin type-B receptor 4 (Homo sapiens) (UniProt P54760).
T3 sequence (whole entry): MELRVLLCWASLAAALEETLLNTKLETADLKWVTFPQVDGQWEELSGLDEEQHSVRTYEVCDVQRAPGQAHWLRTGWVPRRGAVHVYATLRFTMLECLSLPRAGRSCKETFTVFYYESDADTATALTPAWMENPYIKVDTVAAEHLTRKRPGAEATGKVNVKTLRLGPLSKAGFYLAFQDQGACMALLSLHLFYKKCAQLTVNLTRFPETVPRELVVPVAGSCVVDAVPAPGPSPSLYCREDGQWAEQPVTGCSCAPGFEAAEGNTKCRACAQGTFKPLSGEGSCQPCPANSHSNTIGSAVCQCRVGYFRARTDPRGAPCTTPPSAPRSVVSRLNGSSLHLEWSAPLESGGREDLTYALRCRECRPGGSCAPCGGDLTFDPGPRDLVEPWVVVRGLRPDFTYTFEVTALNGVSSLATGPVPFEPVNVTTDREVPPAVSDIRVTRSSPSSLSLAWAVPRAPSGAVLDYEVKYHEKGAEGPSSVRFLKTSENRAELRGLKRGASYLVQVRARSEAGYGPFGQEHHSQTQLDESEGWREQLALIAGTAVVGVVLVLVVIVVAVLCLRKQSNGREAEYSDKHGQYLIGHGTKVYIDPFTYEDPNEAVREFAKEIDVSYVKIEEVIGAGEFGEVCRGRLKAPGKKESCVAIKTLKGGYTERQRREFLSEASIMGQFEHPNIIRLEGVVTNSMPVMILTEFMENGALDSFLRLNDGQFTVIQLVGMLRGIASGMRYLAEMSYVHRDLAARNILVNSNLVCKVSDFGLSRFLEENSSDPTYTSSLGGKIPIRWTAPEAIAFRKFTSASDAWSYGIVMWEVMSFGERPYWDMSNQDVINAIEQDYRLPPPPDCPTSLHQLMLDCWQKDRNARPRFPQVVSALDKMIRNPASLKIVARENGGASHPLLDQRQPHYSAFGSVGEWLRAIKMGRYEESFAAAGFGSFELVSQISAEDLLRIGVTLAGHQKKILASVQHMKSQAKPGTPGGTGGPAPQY
As to conditions: at 0.1 µM.

Assay [5] addresses T3, Ephrin type-B receptor 4 (Homo sapiens). The settings on record: at 1 µM.
For assay [6], the target named is Receptor tyrosine-protein kinase erbB-2 (Homo sapiens) (UniProt P04626). The settings on record: at 0.1 µM.
Assay [7] has the same target. As to conditions: at 1 µM.
The target in assay [8] is Receptor tyrosine-protein kinase erbB-4 (Homo sapiens) (UniProt Q15303). As to conditions: at 0.1 µM.
Assay [9] has the same target. The settings on record: at 1 µM.
Assay [10] deals with Tyrosine-protein kinase Fer (Homo sapiens) (UniProt P16591). The settings on record: at 0.1 µM.
Assay [11] shares this target. As to conditions: at 1 µM.
The target of assay [12] is Tyrosine-protein kinase Fes/Fps (Homo sapiens) (UniProt P07332). As to conditions: at 0.1 µM.
Assay [13] has the same target. As to conditions: at 1 µM.
The target in assay [14] is Fibroblast growth factor receptor 1 (Homo sapiens) (UniProt P11362). As to conditions: at 0.1 µM.
Assay [15] shares this target. The settings on record: at 1 µM.
Assay [16] addresses Fibroblast growth factor receptor 2 (Homo sapiens) (UniProt P21802). The settings on record: at 0.1 µM.
For assay [17] the target is unchanged. The settings on record: at 1 µM.
In assay [18] the target is Fibroblast growth factor receptor 3 (Homo sapiens) (UniProt P22607). The settings on record: at 0.1 µM.
The target is the same in assay [19]. The settings on record: at 1 µM.
The target in assay [20] is Fibroblast growth factor receptor 4 (Homo sapiens) (UniProt P22455). The settings on record: at 0.1 µM.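 Further: values are mean percent inhibition of FGFR4.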
Fibroblast growth factor receptor 4 (Homo sapiens), sequence (P22455 22-802 limits assumed): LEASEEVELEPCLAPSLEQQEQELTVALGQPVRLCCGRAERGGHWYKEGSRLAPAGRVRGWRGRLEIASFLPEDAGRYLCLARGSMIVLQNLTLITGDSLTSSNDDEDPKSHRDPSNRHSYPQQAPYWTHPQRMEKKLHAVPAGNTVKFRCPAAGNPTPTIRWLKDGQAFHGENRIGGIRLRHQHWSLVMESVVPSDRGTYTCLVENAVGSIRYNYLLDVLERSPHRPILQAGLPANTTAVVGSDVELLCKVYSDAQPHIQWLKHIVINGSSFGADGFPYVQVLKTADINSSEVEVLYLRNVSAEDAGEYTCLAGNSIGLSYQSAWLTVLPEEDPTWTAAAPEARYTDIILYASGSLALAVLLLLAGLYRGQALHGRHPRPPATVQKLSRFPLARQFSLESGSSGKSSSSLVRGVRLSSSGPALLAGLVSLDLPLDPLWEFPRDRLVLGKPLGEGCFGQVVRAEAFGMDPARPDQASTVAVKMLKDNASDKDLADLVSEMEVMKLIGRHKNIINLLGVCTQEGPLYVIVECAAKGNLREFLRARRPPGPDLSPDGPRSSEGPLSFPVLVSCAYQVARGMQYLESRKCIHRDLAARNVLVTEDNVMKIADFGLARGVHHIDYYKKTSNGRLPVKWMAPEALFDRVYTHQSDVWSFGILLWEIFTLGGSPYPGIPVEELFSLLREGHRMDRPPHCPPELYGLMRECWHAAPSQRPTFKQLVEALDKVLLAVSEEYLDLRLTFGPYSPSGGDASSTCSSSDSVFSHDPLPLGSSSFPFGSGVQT

Fibroblast growth factor receptor 3 (Homo sapiens), sequence (P22607 23-806 limits assumed): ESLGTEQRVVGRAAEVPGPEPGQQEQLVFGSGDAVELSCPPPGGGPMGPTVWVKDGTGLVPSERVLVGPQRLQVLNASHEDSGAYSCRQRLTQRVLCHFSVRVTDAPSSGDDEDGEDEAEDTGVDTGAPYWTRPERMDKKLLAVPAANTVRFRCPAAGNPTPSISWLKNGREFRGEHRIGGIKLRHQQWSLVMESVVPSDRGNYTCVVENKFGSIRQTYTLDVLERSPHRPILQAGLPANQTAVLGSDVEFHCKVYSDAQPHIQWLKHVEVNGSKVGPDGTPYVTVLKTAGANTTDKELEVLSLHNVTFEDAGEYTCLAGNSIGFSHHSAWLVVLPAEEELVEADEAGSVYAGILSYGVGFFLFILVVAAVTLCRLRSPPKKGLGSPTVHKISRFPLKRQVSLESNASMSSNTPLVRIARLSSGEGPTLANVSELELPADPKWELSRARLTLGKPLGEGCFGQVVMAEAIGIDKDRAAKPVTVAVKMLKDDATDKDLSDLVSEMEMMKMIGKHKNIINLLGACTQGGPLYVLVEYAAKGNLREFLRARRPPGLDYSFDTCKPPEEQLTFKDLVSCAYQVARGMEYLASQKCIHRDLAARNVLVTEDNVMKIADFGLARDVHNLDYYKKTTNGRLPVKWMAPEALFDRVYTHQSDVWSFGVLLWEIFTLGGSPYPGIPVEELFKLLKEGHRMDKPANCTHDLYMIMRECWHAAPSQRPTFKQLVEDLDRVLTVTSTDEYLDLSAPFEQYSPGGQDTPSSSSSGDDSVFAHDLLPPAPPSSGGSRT
Fibroblast growth factor receptor 2 (Homo sapiens), sequence (P21802 22-821 limits assumed): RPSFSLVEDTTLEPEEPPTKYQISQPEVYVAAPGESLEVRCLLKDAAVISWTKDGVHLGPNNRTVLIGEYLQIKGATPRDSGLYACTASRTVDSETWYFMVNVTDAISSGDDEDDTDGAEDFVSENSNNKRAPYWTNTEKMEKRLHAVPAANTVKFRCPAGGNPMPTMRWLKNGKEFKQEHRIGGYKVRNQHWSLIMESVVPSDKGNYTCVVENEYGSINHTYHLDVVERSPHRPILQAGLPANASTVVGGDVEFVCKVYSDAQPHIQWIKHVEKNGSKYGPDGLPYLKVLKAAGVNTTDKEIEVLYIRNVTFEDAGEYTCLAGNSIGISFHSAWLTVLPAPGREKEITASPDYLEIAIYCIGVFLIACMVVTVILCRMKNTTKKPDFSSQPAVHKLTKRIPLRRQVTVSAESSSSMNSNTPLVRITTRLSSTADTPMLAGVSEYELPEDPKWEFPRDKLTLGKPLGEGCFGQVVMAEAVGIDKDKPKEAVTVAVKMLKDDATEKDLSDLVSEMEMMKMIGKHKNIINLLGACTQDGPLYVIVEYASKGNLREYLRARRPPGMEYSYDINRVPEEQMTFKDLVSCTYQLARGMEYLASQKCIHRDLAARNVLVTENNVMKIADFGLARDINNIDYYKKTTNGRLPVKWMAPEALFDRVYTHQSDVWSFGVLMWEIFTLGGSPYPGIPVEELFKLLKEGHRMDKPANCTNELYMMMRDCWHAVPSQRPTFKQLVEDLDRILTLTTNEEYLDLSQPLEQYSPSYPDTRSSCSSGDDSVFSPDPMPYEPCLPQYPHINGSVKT
Receptor tyrosine-protein kinase erbB-4 (Homo sapiens), sequence (Q15303 whole entry): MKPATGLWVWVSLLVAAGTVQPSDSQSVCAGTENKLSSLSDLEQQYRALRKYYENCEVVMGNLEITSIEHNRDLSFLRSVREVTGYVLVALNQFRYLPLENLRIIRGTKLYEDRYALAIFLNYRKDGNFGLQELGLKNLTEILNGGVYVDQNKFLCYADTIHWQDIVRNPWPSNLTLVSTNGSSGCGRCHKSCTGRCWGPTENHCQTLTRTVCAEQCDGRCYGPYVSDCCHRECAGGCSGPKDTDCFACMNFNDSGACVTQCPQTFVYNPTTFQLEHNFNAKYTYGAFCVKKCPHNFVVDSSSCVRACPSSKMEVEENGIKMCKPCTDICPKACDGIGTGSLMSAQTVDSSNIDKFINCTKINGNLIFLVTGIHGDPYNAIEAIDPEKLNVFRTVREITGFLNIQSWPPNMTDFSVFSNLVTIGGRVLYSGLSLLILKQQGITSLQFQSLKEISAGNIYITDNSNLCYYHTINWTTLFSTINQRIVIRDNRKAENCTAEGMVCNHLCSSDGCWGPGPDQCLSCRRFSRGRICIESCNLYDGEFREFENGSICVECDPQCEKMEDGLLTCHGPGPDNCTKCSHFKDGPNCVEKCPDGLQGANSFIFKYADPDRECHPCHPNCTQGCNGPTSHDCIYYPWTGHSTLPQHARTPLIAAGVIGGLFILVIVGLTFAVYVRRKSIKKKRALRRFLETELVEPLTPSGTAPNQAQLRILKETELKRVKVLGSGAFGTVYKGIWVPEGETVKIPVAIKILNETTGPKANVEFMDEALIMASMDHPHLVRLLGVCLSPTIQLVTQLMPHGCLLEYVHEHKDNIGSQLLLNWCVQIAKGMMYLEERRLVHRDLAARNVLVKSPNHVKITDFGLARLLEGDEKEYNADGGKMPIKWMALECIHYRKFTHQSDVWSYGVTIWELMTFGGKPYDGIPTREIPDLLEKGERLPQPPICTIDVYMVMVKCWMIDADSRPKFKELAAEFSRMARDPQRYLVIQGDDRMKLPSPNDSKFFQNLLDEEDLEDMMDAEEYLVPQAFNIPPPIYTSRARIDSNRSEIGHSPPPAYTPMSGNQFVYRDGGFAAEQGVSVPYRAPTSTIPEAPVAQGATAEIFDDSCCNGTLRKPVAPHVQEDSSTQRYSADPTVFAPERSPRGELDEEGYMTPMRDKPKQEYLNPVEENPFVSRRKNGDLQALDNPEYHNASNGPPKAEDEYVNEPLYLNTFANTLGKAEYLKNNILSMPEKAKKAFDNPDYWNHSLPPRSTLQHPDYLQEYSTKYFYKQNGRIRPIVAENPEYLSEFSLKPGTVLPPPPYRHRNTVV
Tyrosine-protein kinase Fes/Fps (Homo sapiens), sequence (P07332 whole entry): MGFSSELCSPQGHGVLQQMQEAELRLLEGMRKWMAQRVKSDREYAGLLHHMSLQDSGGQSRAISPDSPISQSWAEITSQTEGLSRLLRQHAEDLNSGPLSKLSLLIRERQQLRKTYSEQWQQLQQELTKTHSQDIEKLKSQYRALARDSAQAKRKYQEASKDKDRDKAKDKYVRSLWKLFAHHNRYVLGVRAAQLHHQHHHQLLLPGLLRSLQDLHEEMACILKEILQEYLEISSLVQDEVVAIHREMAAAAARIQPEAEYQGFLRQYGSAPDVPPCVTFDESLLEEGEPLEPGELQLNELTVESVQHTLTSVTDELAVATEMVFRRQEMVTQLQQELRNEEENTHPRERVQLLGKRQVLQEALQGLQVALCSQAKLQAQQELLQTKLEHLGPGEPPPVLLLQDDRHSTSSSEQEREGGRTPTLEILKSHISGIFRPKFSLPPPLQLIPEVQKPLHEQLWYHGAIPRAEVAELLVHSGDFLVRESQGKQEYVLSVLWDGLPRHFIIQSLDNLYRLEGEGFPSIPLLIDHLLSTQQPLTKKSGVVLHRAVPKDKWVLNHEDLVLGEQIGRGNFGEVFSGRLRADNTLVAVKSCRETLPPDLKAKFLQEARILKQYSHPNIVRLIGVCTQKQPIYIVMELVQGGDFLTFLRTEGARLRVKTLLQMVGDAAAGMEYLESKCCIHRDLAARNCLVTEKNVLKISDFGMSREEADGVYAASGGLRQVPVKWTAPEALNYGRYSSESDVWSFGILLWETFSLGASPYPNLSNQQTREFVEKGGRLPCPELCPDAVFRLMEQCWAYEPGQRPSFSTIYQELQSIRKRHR

As to `c1ccc(Oc2ccc(Nc3ncc(-c4ccccc4)o3)cc2)cc1`, the inhibition is 9.65% in assay [1]; 2.67% in assay [2]; 0.66% in assay [3]; 2.42% in [4]; 0.76% in [5]; -0.01% in [6]. In addition, the inhibition stood at 1.41% in assay [7]; 4.29% in assay [8]; 5.09% in assay [9]; 2.19% in [10]; 1.64% in assay [11]; 0.55% in assay [12]. Besides, the inhibition in assay [13] is 0.4%; in assay [14] it was -1.76%; in assay [15] it was 2.11%; in assay [16], 1.12%; in assay [17] it was 3.49%; in assay [18], 4.41%. In addition, the values for the inhibition in [19] and in assay [20] were 4.9% and 2.77%, respectively.

Take `COc1cc(Nc2ncc(-c3ccccc3)o2)cc(OC)c1OC`: the inhibition is 5.83% in assay [1]; -5.87% in assay [2]; -2.19% in [3]; 1.05% in assay [4]; 3.25% in assay [5]; 0.87% in assay [6]. In addition, the inhibition in assay [7] was -1.74%; in assay [8] it was -4.19%; in assay [9] it was -2.66%; in assay [10], -1.48%; in [11], 2.66%; in [12], 0.68%. Further, the inhibition was -1.45% in assay [13]; -3.33% in [14]; 8.79% in assay [15]; 4.47% in assay [16]; 27% in [17]; 1.69% in assay [18]. The inhibition in assay [19] is 16.6%; in assay [20], -0.19%.

With `Cc1ccc(NC(=O)c2ccoc2)cc1-c1ccc(C(=O)NCC2CC2)cc1`, the inhibition in assay [1] is 5.88%; in assay [2], 3.21%; in assay [3], 3.35%; in assay [4], 0.88%; in [5], 0.82%; in assay [6], 5.47%. The inhibition is 5.7% in assay [7]; 8.06% in assay [8]; 10.6% in [9]; 0.47% in [10]; -0.39% in assay [11]; 2.83% in assay [12]. Moreover, the inhibition was 1.55% in assay [13]; 11.2% in assay [14]; 3.99% in [15]; 0.64% in assay [16]; 3.44% in assay [17]; 2.69% in assay [18]. In addition, the inhibition is 5.14% in assay [19] and 1.47% in [20].

In the case of `C/C(Nc1ccc(S(N)(=O)=O)cc1)=C1/C(=O)Nc2ccccc21`, the inhibition in assay [1] is -0.51%; in assay [2] it was -3.87%; in [3] it was -3.57%; in [4], -2.17%; in [5], -2.22%; in assay [6] it was -3.56%. Besides, the inhibition in assay [7] is -3.5%; in assay [8] it was -5.37%; in assay [9] it was -8.14%; in assay [10], 0.46%; in [11], 10.5%; in assay [12], -2.91%. Besides, the inhibition in assay [13] was -3.39%; in assay [14], -4.77%; in assay [15] it was 6.33%; in assay [16], 0.2%; in assay [17] it was 21.1%; in assay [18], 0.94%. Also, the inhibition in assay [19] was determined as 21%; in assay [20], 1.73%.

Turning to `NC(=O)c1ccc(Oc2nccc(-c3c(-c4ccc(F)cc4)ncn3C3CCNCC3)n2)cc1`, the inhibition in [1] came out at 4.72%; in assay [2] it was 4.03%; in assay [3], 3.75%; in assay [4], 3.7%; in [5], 3.09%; in assay [6], 3.73%. For the same compound, the inhibition came out at 3.35% in assay [7]; 5.71% in assay [8]; 8.73% in [9]; 7.08% in assay [10]; 10.6% in [11]; 4.82% in assay [12]. Moreover, the inhibition in assay [13] stood at 4.5%; in [14] it was 5.23%; in [15], 8.19%; in assay [16], 11.3%; in [17], 8.04%; in assay [18], 11%. The inhibition amounted to 6.64% in assay [19] and 5.18% in assay [20].

Take `COc1cc2ncn(-c3cc(OCc4ccccc4C(F)(F)F)c(C(C)=O)s3)c2cc1OC`: the inhibition amounted to 9% in assay [1]; 3.62% in assay [2]; 3.29% in [3]; 0.64% in assay [4]; 3.47% in assay [5]; 3.47% in assay [6]. The inhibition in [7] worked out at 4.43%; in [8], 6.91%; in assay [9], 9.68%; in assay [10] it was 2.43%; in assay [11] it was 7.96%; in assay [12], 2.84%. Moreover, the inhibition in [13] is 2.74%; in assay [14], 2.64%; in assay [15] it was 2.73%; in [16], 3.27%; in assay [17], 9.16%; in assay [18], 2.58%. The inhibition was 6.41% in [19] and -0.33% in [20].
